Compounds with a hit are over-represented: about 0.82% of the library has one in this group of screens.
RecA splice inh: Mtb RecA intein splicing inhibitors, primary screen, biochemical, fluorescence, HTS; Protein RecA (Mycobacterium tuberculosis (strain ATCC 25618 / H37Rv)), P9WHJ3; cell-free RecA intein splicing; inhibition, % (concentration not given with the values); 290,000 compounds, 0.75% hits; in the data active means inhibition above about 30%;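 further: 0% = vehicle wells and 100% = reference inhibitor control wells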
FadD28 FP inh: inhibitors of FadD28 bisubstrate probe binding, primary screen, biochemical, fluorescence polarization, single point | Mycobacterium tuberculosis FadD28 fatty-acid-AMP ligase | inhibition, % at 12.5 µM | 360,000 compounds, 0.22% hits; in the data active means inhibition above about 8.5%, passing the limit was not always enough
UGM FP inh: M. tuberculosis UGM enzyme inhibitors, primary screen, biochemical, fluorescence polarization, single point. UDP-galactopyranose mutase (Mycobacterium tuberculosis (strain ATCC 25618 / H37Rv)), …. inhibition, % at 10 µM. AID 504406, 2011. 320,000 compounds, 0.06% hits. purified UGM, fluorescence polarization probe displacement; in the data active means inhibition above about 10%, passing the limit was not always enough
Rv3671c inh: Rv3671c serine protease inhibitors, primary screen, biochemical, fluorescence polarization, M. tuberculosis H37Rv; P9WHR9; inhibition, % at 5.96 µM; 320,000 compounds, 0.048% hits; AID 2606, 2010; in the data active means inhibition above about 38%;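 further: extracellular domain of Rv3671c used as enzyme; 0% = enzyme with DMSO and 100% = no enzyme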
Yp Topo-I inh: Yersinia pestis topoisomerase I inhibitors, primary screen, biochemical, cleavage product accumulation, plate reader, single point; Y. pestis Topo-I cleavage product accumulation; AID 504884, 2011; DNA topoisomerase I (Yersinia pestis CO92); activity, % at 10 µM; 360,000 compounds, 0.064% hits; in the data active means activity above about 50%, passing the limit was not always enough
Mtb BioA inh: M. tuberculosis BioA enzyme inhibitors, primary screen, biochemical, plate reader, single point, HTS; 7,8-diaminopelargonic acid synthase BioA (Mycobacterium tuberculosis); purified M. tuberculosis BioA enzyme; inhibition, % at 9.99 µM; 360,000 compounds, 0.096% hits; AID 602481, 2012; in the data active means inhibition above about 40%
GFP chromo cs: counter-screen: blocks GFP chromophore formation, dose response, counter-screen, biochemical, fluorescence, homogeneous; shares compounds with RecA splice inh; cell-free GFP chromophore formation; EC50, µM; 2,100 compounds, 83% hits; call rule not given here
Active calls of the source: *; x = not tested or not shown.

SMILES	RecA splice inh	FadD28 FP inh	UGM FP inh	Rv3671c inh	Yp Topo-I inh	Mtb BioA inh	GFP chromo cs
C[C@@H]1CN([C@H](C)CO)C(=O)c2cc(NC(=O)CCN3CCOCC3)ccc2O[C@H]1CN(C)Cc1ccc(C(=O)O)cc1	x	x	x	x	x	1	x
O=C(O)COc1ccc(/C=C2/SC(=S)N(Cc3ccccc3)C2=O)cc1	53*	0	-5	-19	11	5	36*
CO[C@H]1CN(C)C(=O)c2cc(NC(=O)C3CCC3)ccc2OC[C@@H](C)N(C(=O)CN(C)C)C[C@@H]1C	x	x	x	x	x	-1	x
CCCc1[nH]nc2c1C(c1ccccc1OC)C(C#N)=C(N)O2 (centres undefined)	61*	-4	-2	-5	1	0	20*
CC(NC(=O)COC(=O)c1cc(NS(=O)(=O)c2ccc(Cl)c([N+](=O)[O-])c2)ccc1O)C1CC2CCC1C2 (centres undefined)	48*	1	1	-28	-9	0	>38
O=C(C1CC1)N1CCCCN2[C@H](CO)[C@@H](c3ccc(C#CC4(O)CCCC4)cc3)[C@@H]2C1	x	x	x	x	x	1	x
CCOC1(OCC)C(c2ccc(Cl)cc2)C(C#N)(C#N)C1(OCC)OCC (centres undefined)	56*	-3	0	-7	12	1	>38
CO[C@@H]1CN(C)C(=O)c2ccc(NC(=O)c3cccnc3)cc2OC[C@@H](C)N(CC2CC2)C[C@H]1C	x	x	x	x	x	1	x
CC(C)NC(=O)Nc1ccc2c(c1)C(=O)N([C@@H](C)CO)C[C@H](C)[C@H](CN(C)C(=O)CCC(F)(F)F)OCCCC[C@H](C)O2	x	x	x	x	x	-1	x
C[C@H]1CN([C@@H](C)CO)C(=O)Cc2cc(NC(=O)CCCCCC(=O)Nc3ccccc3N)ccc2O[C@@H]1CN(C)S(C)(=O)=O	x	x	x	x	x	-1	x
S=C1NCCC12C(=S)Nc1ccccc12 (centres undefined)	37*	-1	-2	2	5	0	>38
Fc1ccc(Sc2nc(-c3ccccc3)nnc2C(F)(F)F)cc1	71*	-6	-3	1	13	1	0.89*
CCC(=O)Nc1cccc(NC(=O)c2ccc(C)c([N+](=O)[O-])c2)c1	1	-1	1	3	0	x	x
O=C(c1cnccn1)N1CC[C@@H]2[C@H](CO)Nc3ccc(-c4ccccc4)cc3[C@@H]21	x	x	x	x	x	11	x
CCCCCCCCCCOC(=O)Cn1c(COc2ccccc2C)[n+](C)c2ccccc21	57*	-27	2	-5	2	19	7.6*
CO[C@@H]1CN(C)C(=O)c2cc(NC(=O)Cc3ccccc3)ccc2OC[C@H](C)N(C(C)=O)C[C@H]1C	x	x	x	x	x	0	x
COc1cccc(S(=O)(=O)N2C[C@H](O)COC[C@H]3O[C@H](CC(=O)N4CCN(C)CC4)CC[C@@H]32)c1	x	x	x	x	x	1	x
Cc1cc(NC(=S)N(Cc2ccc(Cl)cc2)Cc2ccc(C(=O)O)cc2)ccc1Cl	14	2	2	-9	-11	9	x
COc1ccc(N(C(=O)CCl)C(C(=O)NCCc2ccccc2)c2cccs2)cc1 (centres undefined)	76*	-5	6	-6	21	3	1.7*
CCOC(=O)CN1C(=O)N[C@@H](c2cccc(C(F)(F)F)c2)C(C(C)=O)=C1C	35*	-1	-2	-9	-11	3	>38
O=C(N[C@@H]1CC[C@H](CCNS(=O)(=O)c2cccc(Cl)c2)O[C@H]1CO)c1ccncc1	x	x	x	x	x	-3	x
C[C@H]1CN([C@@H](C)CO)C(=O)c2cc(NC(=O)Nc3ccccc3)ccc2O[C@H]1CN(C)S(=O)(=O)c1ccc(Cl)cc1	x	x	x	x	x	0	x
Cc1ccc(S(=O)(=O)N[C@H]2C=C[C@@H](CC(=O)NCc3ccncn3)O[C@H]2CO)cc1	x	x	x	x	x	-8	x
CCc1[nH]nc2c1C1(CCN(C(=O)c3ccccc3)CC1)C(C#N)=C(N)O2	67*	-3	0	-5	6	x	29*
O=S(=O)(c1ccccc1)c1cc(O)ccc1O	-6	0	2	-5	-7	-4	x
SMILES	RecA splice inh	FadD28 FP inh	UGM FP inh	Rv3671c inh	Yp Topo-I inh	Mtb BioA inh	GFP chromo cs
CCCN1C[C@@H](C)[C@@H](OC)CN(C)C(=O)c2ccc(NC(=O)Nc3cccc(F)c3)cc2OC[C@H]1C	x	x	x	x	x	5	x
COc1ccc2c(c1)-c1nc(/N=C/c3ccc(O)cc3)sc1CC2	x	-3	1	-2	-8	x	x
COc1ccc2nc(C)cc(Sc3nc4ccccc4s3)c2c1	38*	-8	-1	-13	30	-1	24*
CCCCCCCCCCCCCCCC[N+](C)(C)CC	44*	19*	1	1	-16	23	17*
CC1=NN(c2ccc(C(=O)O)c(N)c2)C(=O)C1	69*	0	0	-184	6	x	2.6*
O=C1CCCC2=C1C1(O)C(=O)c3ccccc3C1(O)O2 (centres undefined)	89*	0	0	-106	7	x	10*
COC(CN(C(=O)CCl)C(C(=O)NC1CCCCC1)c1ccc(Cl)cc1)OC (centres undefined)	35*	-3	-1	0	-7	-2	34*
Fc1ccccc1CNCCC(Cc1ccccc1)c1ccc2c(c1)OCO2 (centres undefined)	4	-6	0	3	11	1	x
CCOC(=O)c1c(CSC(=N)N)n(-c2ccccc2)c2cc(Br)c(OC(C)=O)cc12	48*	-4	1	0	3	x	20*
O=c1c(Cl)c(Cl)cnn1Cc1nnc(-c2ccc(Cl)cc2)o1	37*	-3	x	x	8	x	9.3*
C[C@H]1CN([C@@H](C)CO)C(=O)c2cc(NS(=O)(=O)c3cccs3)ccc2O[C@H]1CN(C)S(=O)(=O)c1ccc(F)cc1	x	x	x	x	x	2	x
O=c1c2ccccc2nc(/C=C/c2ccccc2)n1CCc1ccccc1	-2	0	2	-24	-3	x	x
CN1CCN(C(c2ccccn2)c2cc(Cl)c3cccnc3c2O)CC1 (centres undefined)	5	-4	-1	8	-4	x	x
C=CCc1cccc(C=Nc2cc(Br)ccc2O)c1O	0	-1	0	9	-10	1	x
Cc1nc(N)sc1C(=O)N/N=C/c1c[nH]c2ccccc12	-3	9.9*	0	-4	0	-1	x
COc1ccc(C2CC(c3ccccc3)=NN2C(=O)COC(=O)c2cccc(S(=O)(=O)N(C)C)c2)cc1 (centres undefined)	4	-1	0	-18	31	x	x
N#CC1=C(N)N(c2ccccc2)C(c2cccc([N+](=O)[O-])c2)C1(C#N)C#N (centres undefined)	39*	0	0	5	-5	x	24*
COc1cccc(-c2ccc3c(c2)O[C@@H](CN(C)C(=O)c2ccccc2F)[C@@H](C)CN([C@H](C)CO)S3(=O)=O)c1	x	x	x	x	x	-2	x
